Test results published in PubChem BioAssay AID1159580 (chemical genetic matrix, 2015).
Out of some 5,500 compounds screened, about 2,000 (36%) were called active. Not shown: some 18% with an inconclusive outcome. No stated cut-off is given here; in the data, active means normalized growth mostly below about 0.91 (no sharp cut-off); inconclusive means no clear call, values can overlap the other calls; inactive means mostly above about 0.92. Some of the results follow.

Assay: chemical genetic growth profiling, strain panel (AID 1159580);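 further: tested at 20 µM; growth read once vehicle control cultures reached saturation at 30 °C; 1 = growth at the plate median or of vehicle wells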
Settings: S. cerevisiae deletion strains, growth OD
[1] = locus YDL101C, strain DUN1, stronger effect = lower value
[2] = locus YHR030C, strain SLT2, stronger effect = lower value

Measured: normalized growth

CCN(CCS(=O)(=O)c1ccc(C)cc1)S(=O)(=O)c1ccccc1
inactive: locus YAL013W, strain DEP1, stronger effect = lower value 1.02 | locus YBR229C, strain ROT2, stronger effect = lower value 1.01 | locus YCL061C, strain MRC1, stronger effect = lower value 0.988 | [1] 0.991 | locus YDL134C, strain PPH21, stronger effect = lower value 0.987 | locus YDR150W, strain NUM1, stronger effect = lower value 1.01 | locus YEL061C, strain CIN8, stronger effect = lower value 0.987 | locus YGR078C, strain PAC10, stronger effect = lower value 0.998 | locus YGR229C, strain SMI1, stronger effect = lower value 0.999 | [2] 0.993 | locus YHR087W, strain rtc3, stronger effect = lower value 0.994 | locus YJR043C, strain POL32, stronger effect = lower value 1 | locus YJR075W, strain HOC1, stronger effect = lower value 0.995 | locus YKL190W, strain CNB1, stronger effect = lower value 0.998 | locus YLR039C, strain RIC1, stronger effect = lower value 1.05 | locus YLR058C, strain SHM2 (second series), stronger effect = lower value 0.998 | locus YLR085C, strain ARP6, stronger effect = lower value 1.06 | locus YLR262C, strain YPT6, stronger effect = lower value 1.05 | locus YML094W, strain GIM5, stronger effect = lower value 1.03 | locus YMR219W, strain ESC1, stronger effect = lower value 1.01 | locus YMR263W, strain SAP30, stronger effect = lower value 0.988 | locus YMR307W, strain GAS1, stronger effect = lower value 0.969 | locus YNL153C, strain GIM3, stronger effect = lower value 0.984 | locus YNL298W, strain CLA4 (second series), stronger effect = lower value 1.01 | locus YNL322C, strain KRE1, stronger effect = lower value 1.01 | locus YNR030W, strain Alg12, stronger effect = lower value 0.99 | locus YPL055C, strain LGE1, stronger effect = lower value 1.06 | locus YPL241C, strain CIN2, stronger effect = lower value 1 | locus YPR135W, strain CTF4, stronger effect = lower value 0.943

O=c1[nH][nH]c(=O)n1CCCc1cc2cccc3ccc4cccc1c4c32
inactive: locus YAR019C, strain CDC15, stronger effect = lower value 1 | locus YBL105C, strain PKC1, stronger effect = lower value 0.987 | locus YBR135W, strain CKS1, stronger effect = lower value 0.998 | locus YBR136W, strain MEC1, stronger effect = lower value 0.988 | locus YBR160W, strain CDC28, stronger effect = lower value 0.994 | locus YDL017W, strain CDC7, stronger effect = lower value 0.994 | locus YDL028C, strain MPS1, stronger effect = lower value 0.992 | [1] 0.984 | locus YDL108W, strain KIN28, stronger effect = lower value 0.988 | locus YDL132W, strain cdc53, stronger effect = lower value 0.99 | locus YDL214C, strain PRR2, stronger effect = lower value 0.968 | locus YDR052C, strain DBF4, stronger effect = lower value 0.991 | locus YDR054C, strain cdc34, stronger effect = lower value 0.994 | locus YDR226W, strain ADK1, stronger effect = lower value 0.995 | locus YDR477W, strain SNF1, stronger effect = lower value 0.979 | locus YER123W, strain YCK3, stronger effect = lower value 0.949 | locus YER133W, strain GLC7, stronger effect = lower value 0.97 | locus YFL009W, strain cdc4, stronger effect = lower value 0.994 | locus YFL029C, strain CAK1, stronger effect = lower value 0.999 | locus YFR003C, strain YPI1, stronger effect = lower value 0.981 | locus YFR019W, strain FAB1, stronger effect = lower value 0.935 | locus YFR028C, strain CDC14, stronger effect = lower value 0.987 | locus YGR040W, strain KSS1, stronger effect = lower value 0.95 | locus YGR052W, strain FMP48, stronger effect = lower value 0.936 | locus YGR092W, strain DBF2, stronger effect = lower value 0.9 | [2] 1.02 | locus YHR079C, strain IRE1, stronger effect = lower value 1 | locus YHR082C, strain KSP1, stronger effect = lower value 0.986 | locus YHR205W, strain SCH9, stronger effect = lower value 0.915 | locus YIL147C, strain SLN1, stronger effect = lower value 0.983 | locus YJL095W, strain BCK1, stronger effect = lower value 0.873 | locus YJL128C, strain PBS2, stronger effect = lower value 0.952 | locus YJL157C, strain FAR1, stronger effect = lower value 0.99 | locus YJR016C, strain ILV3, stronger effect = lower value 0.997 | locus YJR066W, strain TOR1 (second series), stronger effect = lower value 0.927 | locus YJR066W, strain TOR1, stronger effect = lower value 0.964 | locus YKL048C, strain ELM1, stronger effect = lower value 0.956 | locus YKL067W, strain YNK1, stronger effect = lower value 0.971 | locus YKL101W, strain HSL1, stronger effect = lower value 0.937 | locus YKL193C, strain SDS22, stronger effect = lower value 0.992 | locus YKL203C, strain TOR2, stronger effect = lower value 0.985 | locus YLR113W, strain HOG1, stronger effect = lower value 0.922 | locus YLR133W, strain CKI1, stronger effect = lower value 0.952 | locus YLR403W, strain SFP1, stronger effect = lower value 0.908 | locus YML070W, strain DAK1, stronger effect = lower value 0.942 | locus YMR001C, strain CDC5, stronger effect = lower value 0.992 | locus YMR205C, strain PFK2 (second series), stronger effect = lower value 0.973 | locus YMR277W, strain FCP1, stronger effect = lower value 0.989 | locus YNL006W, strain LST8, stronger effect = lower value 0.993 | locus YNL020C, strain ARK1, stronger effect = lower value 0.968 | locus YNL161W, strain CBK1, stronger effect = lower value 0.993 | locus YNL183C, strain NPR1, stronger effect = lower value 0.911 | locus YNL207W, strain RIO2, stronger effect = lower value 0.995 | locus YNL222W, strain SSU72, stronger effect = lower value 0.996 | locus YNL307C, strain MCK1 (second series), stronger effect = lower value 0.909 | locus YOL078W, strain AVO1, stronger effect = lower value 0.993 | locus YOL136C, strain PFK27, stronger effect = lower value 0.94 | locus YOR061W, strain CKA2, stronger effect = lower value 0.975 | locus YOR119C, strain RIO1, stronger effect = lower value 0.993 | locus YOR231W, strain MKK1, stronger effect = lower value 0.972 | locus YOR329C, strain SCD5, stronger effect = lower value 0.991 | locus YPL031C, strain PHO85, stronger effect = lower value 0.961 | locus YPL153C, strain RAD53, stronger effect = lower value 0.963 | locus YPL204W, strain HRR25, stronger effect = lower value 0.941 | locus YPL209C, strain IPL1, stronger effect = lower value 0.988 | locus YPL256C, strain CLN2, stronger effect = lower value 1.08 | locus YPR025C, strain CCL1, stronger effect = lower value 0.998 | locus YPR106W, strain ISR1, stronger effect = lower value 0.985 | locus YPR111W, strain DBF20, stronger effect = lower value 0.973 | strain NNK1, stronger effect = lower value 0.991 | strain TSCII, stronger effect = lower value 0.994
